From paper PMC7862700, “An all-to-all approach to the identification of sequence-specific readers for epigenetic DNA modifications on cytosine” come the findings set out here.

What all share (assay): DAPPL (digital affinity profiling via proximity ligation, sequencing); 10 mM Tris-HCl pH 7.5, 50 mM NaCl, 1 mM DTT, 4% glycerol, room temperature, 30 min; GST-TFs on glutathione beads, 16-mer random dsDNA library, 0.1% formaldehyde crosslink after washing; high values mean tight binding
One assay addresses T1, FEV (Homo sapiens, UniProt Q99581 1-238).
T1 sequence: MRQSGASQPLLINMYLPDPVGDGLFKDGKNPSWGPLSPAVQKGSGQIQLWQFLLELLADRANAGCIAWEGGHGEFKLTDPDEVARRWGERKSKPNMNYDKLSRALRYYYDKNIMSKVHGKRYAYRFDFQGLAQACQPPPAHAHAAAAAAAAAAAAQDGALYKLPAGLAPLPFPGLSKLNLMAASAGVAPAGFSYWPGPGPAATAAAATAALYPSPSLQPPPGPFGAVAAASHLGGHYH
To be noted: protein: recombinant; tags: N-terminal GST; dsDNA, one strand shown. An outline of the steps:
(§1)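 Binding signal is each hexamer's read frequency for a factor divided by its frequency in the tag-only sample. The factors were GST-fused human transcription factors from yeast, captured on glutathione beads, DNA-barcoded and pooled with that sample. Pools were incubated with 200 nmole of a random double-stranded 16-mer DNA library in Tris/NaCl/DTT/glycerol buffer at room temperature for 30 min, then washed, crosslinked with 0.1% formaldehyde, proximity-ligated with BsaI/T4 ligase (1 h, 37 °C), PCR-amplified and sequenced on an Illumina NextSeq500.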

Another assay concerns the target ETV5 (Homo sapiens, UniProt P41161 1-510). To be noted: protein: recombinant; tags: N-terminal GST; dsDNA, one strand shown. In short, it runs like this:
as §1

Another assay addresses HSF1 (Homo sapiens, UniProt Q00613 1-529). To be noted: protein: recombinant; tags: N-terminal GST; chain copies: 3; dsDNA, one strand shown. In short, it runs like this: as §1
A further assay deals with T2, SPIC (Homo sapiens, UniProt Q8N5J4 1-248).
T2 sequence: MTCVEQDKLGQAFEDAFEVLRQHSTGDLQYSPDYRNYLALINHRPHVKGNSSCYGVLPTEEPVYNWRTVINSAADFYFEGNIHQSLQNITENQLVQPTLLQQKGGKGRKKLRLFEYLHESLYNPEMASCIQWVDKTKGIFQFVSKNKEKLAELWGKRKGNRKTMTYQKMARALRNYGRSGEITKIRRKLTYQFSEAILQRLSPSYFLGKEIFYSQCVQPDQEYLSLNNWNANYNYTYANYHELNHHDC
As to conditions: protein: recombinant; tags: N-terminal GST; dsDNA, one strand shown. An outline of the steps: as §1

The next assay has as its target ELF4 (Homo sapiens, UniProt Q99607 1-663). To be noted: protein: recombinant; tags: N-terminal GST; dsDNA, one strand shown. In short, it runs like this:
as §1

The next assay concerns the target T3, ELK4 (Homo sapiens, UniProt P28324-2 1-405).
T3 sequence: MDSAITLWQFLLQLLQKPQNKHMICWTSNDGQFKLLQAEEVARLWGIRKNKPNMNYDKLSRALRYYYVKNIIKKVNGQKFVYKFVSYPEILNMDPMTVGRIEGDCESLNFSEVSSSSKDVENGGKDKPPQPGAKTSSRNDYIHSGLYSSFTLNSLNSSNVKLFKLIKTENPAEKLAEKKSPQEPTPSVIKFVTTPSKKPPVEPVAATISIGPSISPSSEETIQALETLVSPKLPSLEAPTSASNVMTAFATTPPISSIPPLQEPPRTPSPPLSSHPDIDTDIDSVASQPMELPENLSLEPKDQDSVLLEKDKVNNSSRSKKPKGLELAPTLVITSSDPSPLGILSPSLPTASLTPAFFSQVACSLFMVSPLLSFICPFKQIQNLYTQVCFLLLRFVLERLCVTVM
To be noted: protein: recombinant; tags: N-terminal GST; dsDNA, one strand shown. In short, it runs like this: as §1

In another assay the target is T4, ETV2 (Homo sapiens, UniProt O00321 1-342).
T4 sequence: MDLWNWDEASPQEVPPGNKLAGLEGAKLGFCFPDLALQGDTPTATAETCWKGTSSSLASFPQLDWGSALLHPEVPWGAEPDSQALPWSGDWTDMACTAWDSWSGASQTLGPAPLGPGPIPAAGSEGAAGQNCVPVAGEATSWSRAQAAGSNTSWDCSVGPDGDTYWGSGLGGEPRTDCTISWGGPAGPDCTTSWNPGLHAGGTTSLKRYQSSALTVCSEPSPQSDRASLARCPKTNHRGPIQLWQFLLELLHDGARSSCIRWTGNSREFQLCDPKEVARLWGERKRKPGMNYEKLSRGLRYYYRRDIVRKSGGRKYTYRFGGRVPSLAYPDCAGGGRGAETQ
As to conditions: protein: recombinant; tags: N-terminal GST; dsDNA, one strand shown. An outline of the steps: as §1

The target in the next assay is T5, ELF3 (Homo sapiens, UniProt P78545 1-371).
T5 sequence: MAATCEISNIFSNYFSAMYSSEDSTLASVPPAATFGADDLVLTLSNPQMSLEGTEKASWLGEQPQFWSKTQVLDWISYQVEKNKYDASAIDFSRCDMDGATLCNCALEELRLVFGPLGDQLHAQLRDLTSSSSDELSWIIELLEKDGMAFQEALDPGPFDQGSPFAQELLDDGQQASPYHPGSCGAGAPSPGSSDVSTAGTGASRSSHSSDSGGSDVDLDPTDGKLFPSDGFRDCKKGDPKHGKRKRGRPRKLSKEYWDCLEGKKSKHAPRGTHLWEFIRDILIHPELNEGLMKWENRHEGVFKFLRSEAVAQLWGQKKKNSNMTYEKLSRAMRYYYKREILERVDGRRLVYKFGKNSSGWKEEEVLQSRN
As to conditions: protein: recombinant; tags: N-terminal GST; dsDNA, one strand shown. An outline of the steps:
as §1

In another assay the target is CRX (Homo sapiens, UniProt O43186 1-299). As to conditions: protein: recombinant; tags: N-terminal GST; dsDNA, one strand shown. An outline of the steps:
as §1

In a further assay the target is ETV1 (Homo sapiens, UniProt P50549 1-477). To be noted: protein: recombinant; tags: N-terminal GST; dsDNA, one strand shown. An outline of the steps: as §1
For the next assay, the target named is T6, ERF (Homo sapiens, UniProt P50548 1-548).
T6 sequence: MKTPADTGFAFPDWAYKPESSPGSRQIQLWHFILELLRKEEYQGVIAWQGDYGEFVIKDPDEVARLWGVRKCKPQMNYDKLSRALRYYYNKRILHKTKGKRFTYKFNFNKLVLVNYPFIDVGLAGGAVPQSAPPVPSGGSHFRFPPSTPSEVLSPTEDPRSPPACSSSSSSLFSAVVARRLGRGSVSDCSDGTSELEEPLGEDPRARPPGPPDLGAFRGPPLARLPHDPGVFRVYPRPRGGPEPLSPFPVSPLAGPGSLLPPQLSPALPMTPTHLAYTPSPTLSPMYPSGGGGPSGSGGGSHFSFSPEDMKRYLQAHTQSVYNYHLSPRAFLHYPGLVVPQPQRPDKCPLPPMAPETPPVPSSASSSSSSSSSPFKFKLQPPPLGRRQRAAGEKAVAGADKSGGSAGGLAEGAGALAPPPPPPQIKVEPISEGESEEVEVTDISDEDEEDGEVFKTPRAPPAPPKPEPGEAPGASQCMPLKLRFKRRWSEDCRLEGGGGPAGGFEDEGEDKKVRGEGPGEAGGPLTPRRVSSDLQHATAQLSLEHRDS
As to conditions: protein: recombinant; tags: N-terminal GST; dsDNA, one strand shown. In short, it runs like this:
as §1

Another assay concerns the target T7, ETV3L (Homo sapiens, UniProt Q6ZN32 1-361).
T7 sequence: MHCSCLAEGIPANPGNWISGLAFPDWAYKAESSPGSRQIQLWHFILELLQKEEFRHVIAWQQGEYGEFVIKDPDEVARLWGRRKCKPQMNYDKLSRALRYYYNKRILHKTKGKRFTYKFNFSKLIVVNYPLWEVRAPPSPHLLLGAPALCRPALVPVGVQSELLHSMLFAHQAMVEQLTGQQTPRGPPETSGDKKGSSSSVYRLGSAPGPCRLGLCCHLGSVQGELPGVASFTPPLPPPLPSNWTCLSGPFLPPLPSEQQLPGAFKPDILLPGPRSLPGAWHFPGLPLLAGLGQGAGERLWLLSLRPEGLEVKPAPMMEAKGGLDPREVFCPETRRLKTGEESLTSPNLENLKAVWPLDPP
As to conditions: protein: recombinant; tags: N-terminal GST; dsDNA, one strand shown. An outline of the steps:
as §1

Another assay deals with T8, ETS2 (Homo sapiens, UniProt P15036 1-469).
T8 sequence: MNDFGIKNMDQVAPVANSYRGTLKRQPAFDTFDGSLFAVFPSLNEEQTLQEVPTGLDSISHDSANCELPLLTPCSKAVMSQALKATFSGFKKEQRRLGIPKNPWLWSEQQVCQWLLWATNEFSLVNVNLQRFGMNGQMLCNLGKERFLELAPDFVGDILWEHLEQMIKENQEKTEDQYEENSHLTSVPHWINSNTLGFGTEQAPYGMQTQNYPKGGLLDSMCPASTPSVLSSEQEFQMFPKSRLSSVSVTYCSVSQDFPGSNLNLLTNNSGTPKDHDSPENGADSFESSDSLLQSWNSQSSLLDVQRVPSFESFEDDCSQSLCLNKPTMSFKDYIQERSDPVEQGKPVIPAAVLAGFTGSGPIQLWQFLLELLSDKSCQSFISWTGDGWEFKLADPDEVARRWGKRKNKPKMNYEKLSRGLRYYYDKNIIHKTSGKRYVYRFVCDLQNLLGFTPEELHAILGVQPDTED
To be noted: protein: recombinant; tags: N-terminal GST; dsDNA, one strand shown. In short, it runs like this:
as §1

A further assay concerns the target T9, SPDEF (Homo sapiens, UniProt O95238 1-335).
T9 sequence: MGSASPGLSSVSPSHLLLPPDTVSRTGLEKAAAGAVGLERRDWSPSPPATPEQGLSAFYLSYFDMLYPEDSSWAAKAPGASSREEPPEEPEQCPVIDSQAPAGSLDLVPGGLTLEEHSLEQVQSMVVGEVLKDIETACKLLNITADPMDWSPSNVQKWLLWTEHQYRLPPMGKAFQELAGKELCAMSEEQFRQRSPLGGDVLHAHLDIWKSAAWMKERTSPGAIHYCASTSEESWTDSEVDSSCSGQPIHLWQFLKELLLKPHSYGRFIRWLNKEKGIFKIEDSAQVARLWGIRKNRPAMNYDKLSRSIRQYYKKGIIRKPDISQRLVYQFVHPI
As to conditions: protein: recombinant; tags: N-terminal GST; dsDNA, one strand shown. An outline of the steps:
as §1

In another assay the target is T10, ETV7 (Homo sapiens, UniProt Q9Y603 1-341).
T10 sequence: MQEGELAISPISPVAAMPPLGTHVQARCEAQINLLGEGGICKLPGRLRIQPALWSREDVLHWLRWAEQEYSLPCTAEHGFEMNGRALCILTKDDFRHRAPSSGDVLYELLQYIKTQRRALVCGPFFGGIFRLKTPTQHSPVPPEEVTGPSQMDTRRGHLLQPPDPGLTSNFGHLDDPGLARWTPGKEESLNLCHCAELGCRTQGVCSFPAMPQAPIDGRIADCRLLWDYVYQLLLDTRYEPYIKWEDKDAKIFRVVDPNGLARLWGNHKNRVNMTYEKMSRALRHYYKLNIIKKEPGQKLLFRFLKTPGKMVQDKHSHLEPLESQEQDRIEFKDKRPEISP
To be noted: protein: recombinant; tags: N-terminal GST; dsDNA, one strand shown. An outline of the steps:
as §1

In the next assay the target is T11, ELF5 (Homo sapiens, UniProt Q9UKW6-2 1-255).
T11 sequence: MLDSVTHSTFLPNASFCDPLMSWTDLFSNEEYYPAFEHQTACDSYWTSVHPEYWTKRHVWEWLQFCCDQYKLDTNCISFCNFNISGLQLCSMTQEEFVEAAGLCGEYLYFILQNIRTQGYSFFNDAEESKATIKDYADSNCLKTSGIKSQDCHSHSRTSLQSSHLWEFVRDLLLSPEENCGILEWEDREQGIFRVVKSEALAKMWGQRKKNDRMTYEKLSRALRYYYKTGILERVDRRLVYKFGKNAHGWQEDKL
As to conditions: protein: recombinant; tags: N-terminal GST; dsDNA, one strand shown. In short, it runs like this:
as §1

The target in the next assay is T12, ETV3 (Homo sapiens, UniProt P41162-2 1-143).
T12 sequence: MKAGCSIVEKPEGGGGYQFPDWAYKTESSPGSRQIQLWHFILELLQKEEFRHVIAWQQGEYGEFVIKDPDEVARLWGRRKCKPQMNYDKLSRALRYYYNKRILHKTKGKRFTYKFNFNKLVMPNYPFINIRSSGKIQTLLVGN
To be noted: protein: recombinant; tags: N-terminal GST; dsDNA, one strand shown. In short, it runs like this: as §1

The target in the next assay is ETV6 (Homo sapiens, UniProt P41212 1-452). To be noted: protein: recombinant; tags: N-terminal GST; dsDNA, one strand shown. An outline of the steps:
as §1

Sequence of ELF4 (Q99607 whole entry): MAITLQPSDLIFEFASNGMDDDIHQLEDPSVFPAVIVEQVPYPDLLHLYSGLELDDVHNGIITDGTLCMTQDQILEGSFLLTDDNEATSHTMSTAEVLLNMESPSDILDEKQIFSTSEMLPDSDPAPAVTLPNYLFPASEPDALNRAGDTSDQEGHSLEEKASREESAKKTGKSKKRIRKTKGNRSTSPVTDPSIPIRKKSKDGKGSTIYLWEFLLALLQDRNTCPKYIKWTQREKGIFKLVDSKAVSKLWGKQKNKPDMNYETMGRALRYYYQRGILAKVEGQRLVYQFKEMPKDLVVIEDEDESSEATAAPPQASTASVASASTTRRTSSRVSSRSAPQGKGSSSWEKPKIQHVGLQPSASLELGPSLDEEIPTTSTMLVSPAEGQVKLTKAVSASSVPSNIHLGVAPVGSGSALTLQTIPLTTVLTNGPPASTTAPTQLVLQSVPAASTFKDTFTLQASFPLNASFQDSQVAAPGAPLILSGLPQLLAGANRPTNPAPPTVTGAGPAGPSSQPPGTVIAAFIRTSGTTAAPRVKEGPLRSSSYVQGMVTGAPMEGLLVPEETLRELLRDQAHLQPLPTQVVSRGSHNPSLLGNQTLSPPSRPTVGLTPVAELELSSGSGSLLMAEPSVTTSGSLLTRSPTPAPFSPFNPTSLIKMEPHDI
Sequence of HSF1 (Q00613 whole entry): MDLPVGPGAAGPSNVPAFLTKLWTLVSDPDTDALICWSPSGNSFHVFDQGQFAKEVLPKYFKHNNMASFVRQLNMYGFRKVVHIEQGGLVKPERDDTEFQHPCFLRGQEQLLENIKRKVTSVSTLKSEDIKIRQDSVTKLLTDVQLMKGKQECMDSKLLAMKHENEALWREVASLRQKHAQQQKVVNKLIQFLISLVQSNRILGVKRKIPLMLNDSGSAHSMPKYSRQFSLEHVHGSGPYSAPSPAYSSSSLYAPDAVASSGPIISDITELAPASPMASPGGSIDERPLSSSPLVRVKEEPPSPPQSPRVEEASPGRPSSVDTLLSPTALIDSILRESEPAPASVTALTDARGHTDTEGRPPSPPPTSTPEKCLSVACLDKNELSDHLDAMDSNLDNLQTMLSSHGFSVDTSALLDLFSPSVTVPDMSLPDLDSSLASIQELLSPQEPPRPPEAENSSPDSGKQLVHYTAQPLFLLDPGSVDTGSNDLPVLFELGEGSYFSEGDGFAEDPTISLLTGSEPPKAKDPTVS
Sequence of CRX (O43186 whole entry): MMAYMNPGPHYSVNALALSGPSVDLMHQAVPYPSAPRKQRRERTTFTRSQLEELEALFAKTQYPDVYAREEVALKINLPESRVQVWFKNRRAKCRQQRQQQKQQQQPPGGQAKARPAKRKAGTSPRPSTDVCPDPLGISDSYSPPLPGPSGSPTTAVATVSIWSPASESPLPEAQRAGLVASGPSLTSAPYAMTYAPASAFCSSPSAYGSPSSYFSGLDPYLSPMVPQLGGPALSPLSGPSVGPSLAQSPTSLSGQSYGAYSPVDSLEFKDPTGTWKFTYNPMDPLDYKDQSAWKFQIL
Sequence of ETV1 (P50549 whole entry): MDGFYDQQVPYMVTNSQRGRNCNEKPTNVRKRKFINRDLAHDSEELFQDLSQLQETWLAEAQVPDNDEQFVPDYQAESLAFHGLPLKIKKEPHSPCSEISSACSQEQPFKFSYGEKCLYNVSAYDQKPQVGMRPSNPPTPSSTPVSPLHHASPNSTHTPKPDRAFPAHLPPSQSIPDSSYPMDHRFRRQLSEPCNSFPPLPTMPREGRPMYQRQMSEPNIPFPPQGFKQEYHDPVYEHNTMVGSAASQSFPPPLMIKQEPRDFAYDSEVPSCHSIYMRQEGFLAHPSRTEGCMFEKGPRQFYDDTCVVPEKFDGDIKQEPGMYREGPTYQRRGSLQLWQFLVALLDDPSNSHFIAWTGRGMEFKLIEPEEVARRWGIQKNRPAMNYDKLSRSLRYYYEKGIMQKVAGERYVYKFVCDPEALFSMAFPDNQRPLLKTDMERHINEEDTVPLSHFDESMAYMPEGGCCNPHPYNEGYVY
Sequence of ETV5 (P41161 whole entry): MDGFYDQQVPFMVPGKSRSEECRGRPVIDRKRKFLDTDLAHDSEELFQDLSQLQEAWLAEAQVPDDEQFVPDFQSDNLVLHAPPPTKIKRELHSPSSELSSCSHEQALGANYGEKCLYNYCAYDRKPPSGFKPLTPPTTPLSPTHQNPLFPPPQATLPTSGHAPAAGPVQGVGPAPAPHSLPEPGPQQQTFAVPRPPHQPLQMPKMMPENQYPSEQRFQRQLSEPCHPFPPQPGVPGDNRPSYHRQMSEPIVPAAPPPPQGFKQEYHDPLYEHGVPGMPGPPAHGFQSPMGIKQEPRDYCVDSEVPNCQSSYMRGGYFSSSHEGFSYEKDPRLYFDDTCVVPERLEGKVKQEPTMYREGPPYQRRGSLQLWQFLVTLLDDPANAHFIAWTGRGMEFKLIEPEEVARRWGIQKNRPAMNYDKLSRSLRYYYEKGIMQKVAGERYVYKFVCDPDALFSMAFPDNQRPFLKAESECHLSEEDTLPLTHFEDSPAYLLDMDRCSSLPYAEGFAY
Sequence of ETV6 (P41212 whole entry): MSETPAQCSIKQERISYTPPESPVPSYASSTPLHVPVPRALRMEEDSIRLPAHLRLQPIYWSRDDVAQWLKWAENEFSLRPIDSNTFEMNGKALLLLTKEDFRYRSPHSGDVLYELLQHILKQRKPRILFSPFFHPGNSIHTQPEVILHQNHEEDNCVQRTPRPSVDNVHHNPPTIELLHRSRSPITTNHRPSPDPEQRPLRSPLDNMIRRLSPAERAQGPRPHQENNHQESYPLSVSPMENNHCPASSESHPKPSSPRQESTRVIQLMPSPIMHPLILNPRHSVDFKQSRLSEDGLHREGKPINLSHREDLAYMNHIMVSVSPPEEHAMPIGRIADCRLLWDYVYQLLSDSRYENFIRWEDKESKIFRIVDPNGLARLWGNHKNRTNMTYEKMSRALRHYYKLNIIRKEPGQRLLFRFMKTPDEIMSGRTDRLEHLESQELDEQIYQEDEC

With CGTTAA, the binding signal with FEV was 1.18 fold enrichment (6-mer frequency, TF over GST control); in the assay with ETV5 it was 1.21 fold enrichment (6-mer frequency, TF over GST control); with HSF1, 1.31 fold enrichment (6-mer frequency, TF over GST control); in the assay with SPIC, 1.34 fold enrichment (6-mer frequency, TF over GST control); with ELF4, 1.12 fold enrichment (6-mer frequency, TF over GST control); with ELK4 it was 1.07 fold enrichment (6-mer frequency, TF over GST control). The binding signal with ETV2 was 1.36 fold enrichment (6-mer frequency, TF over GST control); in the assay with ELF3, 1.27 fold enrichment (6-mer frequency, TF over GST control); with CRX it was 1.7 fold enrichment (6-mer frequency, TF over GST control); in the assay with ETV1, 1.09 fold enrichment (6-mer frequency, TF over GST control); in the assay with ERF, 1.06 fold enrichment (6-mer frequency, TF over GST control); with ETV3L, 1.18 fold enrichment (6-mer frequency, TF over GST control). Besides, the binding signal in the assay with ETS2 was 1.12 fold enrichment (6-mer frequency, TF over GST control); in the assay with SPDEF, 1.1 fold enrichment (6-mer frequency, TF over GST control); with ETV7 it was 1.12 fold enrichment (6-mer frequency, TF over GST control); in the assay with ELF5, 1.19 fold enrichment (6-mer frequency, TF over GST control); with ETV3, 1.21 fold enrichment (6-mer frequency, TF over GST control); in the assay with ETV6, 1.16 fold enrichment (6-mer frequency, TF over GST control).
